Experimental findings from PubChem BioAssay (NCI) are described below.

The structures appear in SMILES notation. About 83,000 compounds went through this panel and 20% of them were active in at least one assay; those are over-represented in the sample as a whole.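 For each line, cells grew in 96-well plates with the test compound present at a single concentration for 48 hours.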 Unmarked numbers belong to inactive results. The source made the active and inactive calls. The calls were made as follows: active = growth percent below 10; inactive = the rest.

The first test deals with TK-10 renal. The test can be described thus: NCI-60 one-dose screen, 48 h (100 = growth as untreated, 0 = no growth, -100 = all killed). To be noted: 10 µM unless noted.
For the compound `Cc1ccc2c(NCCCN(C)C)c3c(C)nn(C)c3nc2c1`, the growth is 28.4%.
Take `CCc1ccccc1NC(=O)c1sc2nc3c(cc2c1N)C(=O)CCC3`: the growth is 54.7%.
With `C#Cc1nc(Nc2cc(C)[nH]n2)c2ccccc2n1`, the growth was -21.3% (active).
`CC(=O)Oc1cc2cnc3c4cc(OC(C)=O)c(OC(C)=O)cc4ccc3c2cc1OC(C)=O`: the growth is 21.8%.
As for `Cc1cc(Nc2nc(-c3cccnc3)nc3ccccc23)n[nH]1`, the growth is 59.8%.
In the case of `CNC(=S)N/N=C/CSC/C=N/NC(=S)NC`, the growth is 103%.
For the compound `COc1ccc(CN(c2ccc(C)cc2)C2OC(=O)c3ccccc32)cc1OC` (stereo not drawn), the growth was 107%.
In the case of `COc1cccc(-n2cc(-c3nc(Nc4cc(C)[nH]n4)c4ccccc4n3)nn2)c1`, the growth is 33.3%.
As to `COc1cc(OC)c(/C=C/c2cc[n+](C)c3ccccc23)c(OC)c1`, the growth was 53.4%.
In the case of `Cc1nn(-c2nc3ccccc3[nH]2)c2c1C(c1ccc3c(c1)OCO3)CC(=O)N2` (stereo not drawn), the growth is 69.4%.
For `CC1(C)OCC2OC3(C(=O)O)OC(C)(C)OC3C2O1` (stereo not drawn), the growth is 102%.
Consider `NCc1cn2cc(Cl)sc2n1`, for which the growth was 92.1%.
Still for that read-out and setting: the same measure for `COc1ccc(/C=N\NC(=O)c2ccncc2)cc1O`: 102%; for `Nc1cc2nc3ccccc3sc-2cc1=O`: 137%; for `N#CC1=C(N)Oc2c(ccc3ccccc23)C1c1cccs1` (stereo not drawn): 77.6%.
On the same count and under the same terms, the same measure for `CCOC(=O)c1ccc2c(c1)nc(/C=C/c1ccc(Cl)cc1)n2-c1cc(C(C)(C)C)[nH]n1`: 60%.
Consider `CCOC(=O)c1nc(Nc2cc(C)[nH]n2)c2ccccc2n1`, for which the growth is 77.3%.
Take `O=C(Nc1ccc(F)cc1)Nc1ccc(CCO)cc1`: the growth was 112%.
For the compound `O=[N+]([O-])c1cccc(C2CC(c3ccccc3)=Nc3ccccc3S2)c1` (stereo not drawn), the growth was 124%.
Regarding `COc1cc(-c2c3sc(=O)[nH]c3nc3c2c(=O)[nH]n3C(C)C)cc2c1OCO2`, the growth is 114%.
As to `O=C(N/N=C/c1ccc(O)cc1O)c1cccnc1`, the growth is 39.4%.
Take `CCCCCCCCOC(=O)CC[C@@H](C)[C@H]1CC[C@H]2[C@@H]3[C@H](OC(=O)CCN)C[C@@H]4C[C@H](OC(=O)CCN)CC[C@]4(C)[C@H]3C[C@H](OC(=O)CCN)[C@]12C`: the growth is 136%.
For `CCOC(=O)N1CCN(c2nc(Nc3cc(C)[nH]n3)c3ccccc3n2)CC1`, the growth is 40.9%.
For the compound `Cc1ccc(C2CC3c4ccccc4C2C2CCCCN32)cc1` (stereo not drawn), the growth is 97.1%.
Still for that read-out and setting: the same measure for `CC#Cc1nc2ccccc2c(=O)[nH]1`: 48%.
For the compound `COc1c(C2CC(=O)Nc3c2cnn3Cc2ccco2)cc2c(c1OC)OCO2` (stereo not drawn), the growth is 73.9%.
Still for that read-out and setting: the same measure for `Oc1ccccc1/C=N/Nc1ccc2ccccc2n1`: 62.8%; for `Cc1cc(Nc2nc(N3CCN(C)CC3)nc3ccccc23)n[nH]1`: 54.8%.
Same read-out and setting: the same measure for `COc1cccc2c1C(=O)c1c(O)c3c(c(O)c1C2=O)C[C@@](O)(/C(C)=N/NC(=O)c1ccc(Cl)cc1)C[C@@H]3OC1CC(N)C(O)C(C)O1` (stereo partly drawn): -23.2% (active).
`C#Cc1nc2ccccc2c(=O)[nH]1`: the growth is -42.3% (active).
On to `O=C1Nc2ccc(Br)cc2C12CC(c1ccccc1)=NN2` (stereo not drawn), for which the growth was 77.8%.
With `CCCCCCCCCCCCN1CCCC(C)C1` (stereo not drawn), the growth is 87.9%.
In the case of `Cc1ccc(NC(=O)c2sc3nc4c(cc3c2N)C(=O)CCC4)cc1C`, the growth was 59.9%.
For `O=C(NC(Cc1ccccc1)C(=O)CCl)OCc1ccccc1` (stereo not drawn), the growth was 84.8%.
As to `COc1c(Cl)cc(Cl)cc1Cl`, the growth was 109%.
Same read-out and setting: then `COc1cc(C2CC(=O)Nc3c2cnn3Cc2ccco2)cc2c1OCCO2` (stereo not drawn), with 102%; and `O=C1Nc2ccccc2/C1=C/C(=N/c1nnc(-c2ccc(Cl)cc2)s1)c1ccccc1`, with -36.4% (active); and `CC(=O)OCC(=O)C1CCC=CC1OC(C)=O` (stereo not drawn), with 110%.
Take `c1c2c(cc3c1OCO3)Cc1cc3c(cc1Cc1cc4c(cc1C2)OCO4)OCO3`: the growth was 116%.

In another test the test system is ACHN renal. Described as above. To be noted: 10 µM unless noted.
As for `Cc1ccc2c(NCCCN(C)C)c3c(C)nn(C)c3nc2c1`, the growth is 27.2%.
As for `CCc1ccccc1NC(=O)c1sc2nc3c(cc2c1N)C(=O)CCC3`, the growth was 58.4%.
On the same count and under the same terms, then `C#Cc1nc(Nc2cc(C)[nH]n2)c2ccccc2n1`, with -42.4% (active).
Same read-out and setting: the same measure for `CC(=O)Oc1cc2cnc3c4cc(OC(C)=O)c(OC(C)=O)cc4ccc3c2cc1OC(C)=O`: 15.3%.
As for `Cc1cc(Nc2nc(-c3cccnc3)nc3ccccc23)n[nH]1`, the growth was 38%.
As for `CNC(=S)N/N=C/CSC/C=N/NC(=S)NC`, the growth was 99.6%.
For the compound `COc1ccc(CN(c2ccc(C)cc2)C2OC(=O)c3ccccc32)cc1OC` (stereo not drawn), the growth was 95%.
Same read-out and setting: then `COc1cccc(-n2cc(-c3nc(Nc4cc(C)[nH]n4)c4ccccc4n3)nn2)c1`, with 24%; and `COc1cc(OC)c(/C=C/c2cc[n+](C)c3ccccc23)c(OC)c1`, with 71.8%; and `Cc1nn(-c2nc3ccccc3[nH]2)c2c1C(c1ccc3c(c1)OCO3)CC(=O)N2` (stereo not drawn), with 31%.
`CC1(C)OCC2OC3(C(=O)O)OC(C)(C)OC3C2O1` (stereo not drawn): the growth was 103%.
For `NCc1cn2cc(Cl)sc2n1`, the growth was 102%.
For `COc1ccc(/C=N\NC(=O)c2ccncc2)cc1O`, the growth is 102%.
In the case of `Nc1cc2nc3ccccc3sc-2cc1=O`, the growth was 65.5%.
Turning to `N#CC1=C(N)Oc2c(ccc3ccccc23)C1c1cccs1` (stereo not drawn), the growth was 35.2%.
Regarding `CCOC(=O)c1ccc2c(c1)nc(/C=C/c1ccc(Cl)cc1)n2-c1cc(C(C)(C)C)[nH]n1`, the growth was 23.8%.
For `CCOC(=O)c1nc(Nc2cc(C)[nH]n2)c2ccccc2n1`, the growth is 73.4%.
Consider `O=C(Nc1ccc(F)cc1)Nc1ccc(CCO)cc1`, for which the growth is 110%.
Same read-out and setting: the same measure for `O=[N+]([O-])c1cccc(C2CC(c3ccccc3)=Nc3ccccc3S2)c1` (stereo not drawn): 90.9%; for `COc1cc(-c2c3sc(=O)[nH]c3nc3c2c(=O)[nH]n3C(C)C)cc2c1OCO2`: 95.8%; for `O=C(N/N=C/c1ccc(O)cc1O)c1cccnc1`: 30.1%.
Same read-out and setting: the same measure for `CCCCCCCCOC(=O)CC[C@@H](C)[C@H]1CC[C@H]2[C@@H]3[C@H](OC(=O)CCN)C[C@@H]4C[C@H](OC(=O)CCN)CC[C@]4(C)[C@H]3C[C@H](OC(=O)CCN)[C@]12C`: 96.2%; for `CCOC(=O)N1CCN(c2nc(Nc3cc(C)[nH]n3)c3ccccc3n2)CC1`: 50.7%.
`Cc1ccc(C2CC3c4ccccc4C2C2CCCCN32)cc1` (stereo not drawn): the growth was 97.8%.
Take `CC#Cc1nc2ccccc2c(=O)[nH]1`: the growth is 28.8%.
Take `COc1c(C2CC(=O)Nc3c2cnn3Cc2ccco2)cc2c(c1OC)OCO2` (stereo not drawn): the growth is 40.2%.
For `Oc1ccccc1/C=N/Nc1ccc2ccccc2n1`, the growth is 40.6%.
With `Cc1cc(Nc2nc(N3CCN(C)CC3)nc3ccccc23)n[nH]1`, the growth is 41.3%.
Regarding `COc1cccc2c1C(=O)c1c(O)c3c(c(O)c1C2=O)C[C@@](O)(/C(C)=N/NC(=O)c1ccc(Cl)cc1)C[C@@H]3OC1CC(N)C(O)C(C)O1` (stereo partly drawn), the growth is -36.3% (active).
Same read-out and setting: the same measure for `C#Cc1nc2ccccc2c(=O)[nH]1`: -69.2% (active); for `O=C1Nc2ccc(Br)cc2C12CC(c1ccccc1)=NN2` (stereo not drawn): 49.1%.
The same measure, in the same setting: the same measure for `CCCCCCCCCCCCN1CCCC(C)C1` (stereo not drawn): 85.4%; for `Cc1ccc(NC(=O)c2sc3nc4c(cc3c2N)C(=O)CCC4)cc1C`: 52.2%.
For `O=C(NC(Cc1ccccc1)C(=O)CCl)OCc1ccccc1` (stereo not drawn), the growth was 72%.
As to `COc1c(Cl)cc(Cl)cc1Cl`, the growth is 112%.
Take `COc1cc(C2CC(=O)Nc3c2cnn3Cc2ccco2)cc2c1OCCO2` (stereo not drawn): the growth was 93.1%.
Same read-out and setting: the same measure for `O=C1Nc2ccccc2/C1=C/C(=N/c1nnc(-c2ccc(Cl)cc2)s1)c1ccccc1`: -71.4% (active); for `CC(=O)OCC(=O)C1CCC=CC1OC(C)=O` (stereo not drawn): 100%.
Still for that read-out and setting: then `c1c2c(cc3c1OCO3)Cc1cc3c(cc1Cc1cc4c(cc1C2)OCO4)OCO3`, with 101%.
